The values below come from PubChem BioAssay AID2284365 (EPA ToxCast).

The source made the active and inactive calls. Rule for the calls: active = hit-call score of the fitted dose curve at least 0.9, where 1 is the maximum; inactive = score below 0.9.

As usually defined, the AC50 is the concentration at which the activity in the assay is half-maximal.

The experiment in a line: CCTE_Mundy_HCI_iCellGABA_NOG_NeuronCount: CCTE's Neurite Outgrowth Assay in iCellGABA cells for Neuron Count, Mundy Lab. The method, then: CCTE_Mundy_HCI_iCellGABA_NOG is a multiplexed, cell-based-readout assay that uses iCell GABANeurons from FUJIFILM Cellular Dynamics, Inc. (FCDI), human GABAergic enriched neurons derived from induced pluripotent stem (iPS) cells, with measurements taken at 50.33 hours after chemical dosing in a microplate: 96-well plate.CCTE_Mundy_HCI_iCellGABA_NOG_NeuronCount is one of four components of the CCTE_Mundy_HCI_iCellGABA_NOG assay. It measures cell viability related to number of neurons using High Content Imaging of fluorescently labelled markers.Data from the assay component CCTE_Mundy_HCI_iCellGABA_NOG_NeuronCount was analyzed at the endpoint CCTE_Mundy_HCI_iCellGABA_NOG_NeuronCount in the positive analysis fitting direction relative to DMSO as the negative control and baseline of activity. Using a type of viability reporter, loss-of-signal activity can be used to understand developmental effects.
Exposure starts 2 hours post-plating by adding 10 ul of the working solution to 90 ul of media in the wells for a 1/10 dilution. Forty-eight hours after chemical treatment cells are fixed by direct addition of 100 ul of warm (37C) Dulbecco's phosphate buffered saline (DPBS) fixative solution containing 8% paraformaldehyde, 8% sucrose, and 0.1% of 3 mg/ml Hoechst 33342 into each well. Primary antibodies are prepared by dilution in Immunocytochemical Staining Buffer (ISB), 10X Dulbecco's PBS, 0.1% Saponin, 5% Bovine Serum Albumin, 0.5% NaN3 (Sodium Azide) and betaIII-tubulin (rabbit anti-betaIII-tubulin, 1:800) followed by Alexa Fluor-488 secondary (1:500) to label neuronal cell bodies and neurites. A Cellomics ArrayScan VTi HCS Reader is used for automated image acquisition and analysis of neurite outgrowth.
For `CCOP(=O)(SC(C)CC)N1CCSC1=O` (stereo unspecified), the compound was called inactive.

Regarding `CCOP(=S)(OCC)OC(Cl)C(Cl)(Cl)Cl` (stereo unspecified), the AC50 was 9.92 µM (active).

With `COP(=O)(OC)C(O)C(Cl)(Cl)Cl` (stereo unspecified), the AC50 was 0.205 µM (active). Take `CCOP(=S)(OCC)Oc1cc(C)nc(C(C)C)n1`: the call was inactive. With `CCOP(=S)(OCC)SCSCC`, the concentration at half-maximal activity (AC50) was 0.316 µM (active).

With `COP(N)(=O)SC` (stereo unspecified), the call was inactive. Consider `CCOP(=S)(OCC)SCSC(C)(C)C`, for which the AC50 is 9.92 µM (active).

Consider `CCOP(=S)(OCC)Oc1ccc2c(C)c(Cl)c(=O)oc2c1`, for which the AC50 was 23.4 µM (active). As for `COP(=O)(NC(C)=O)SC` (stereo unspecified), the call was inactive. For `CCOC(=O)CC(SP(=O)(OC)OC)C(=O)OCC` (stereo unspecified), the outcome was inactive. As to `COP(=O)(OC)OC=C(Cl)Cl`, the outcome was inactive. In the case of `COP(=O)(OC)O/C(C)=C/C(=O)N(C)C`, the outcome was inactive. For `CCCSP(=O)(OCC)SCCC`, the compound was classed as inactive.

Consider `COP(=O)(OC)OC(Br)C(Cl)(Cl)Br` (stereo unspecified), for which the AC50 is 9.92 µM (active).

For the compound `CCN(CC)c1nc(C)cc(OP(=S)(OC)OC)n1`, the AC50 was 19.1 µM (active).

Take `COP(=O)(OC)O/C(=C\Cl)c1cc(Cl)c(Cl)cc1Cl`: the compound was called inactive. For `CNC(=O)CSP(=S)(OC)OC`, the result was inactive. Consider `COP(=S)(OC)SCN1C(=O)c2ccccc2C1=O`, for which the AC50 is 9.92 µM (active). As to `CCCSP(=O)(OCC)Oc1ccc(Br)cc1Cl` (stereo unspecified), the result was inactive. `CCCCSP(=O)(SCCCC)SCCCC`: the half-maximal activity concentration (AC50) was 9.92 µM (active). `CCOP(=O)(OCC)Oc1cc(C)nc(C(C)C)n1`: the compound was called inactive. Same read-out and setting: then `CCOP(=S)(Oc1cnc(C(C)(C)C)nc1)OC(C)C` (stereo unspecified), with “inactive”. Turning to `CCOC(=O)CC(SP(=S)(OC)OC)C(=O)OCC` (stereo unspecified), the AC50 was 50 µM (active).

As for `CCOP(=O)(OCC)Oc1nc(Cl)c(Cl)cc1Cl`, the outcome was inactive. On to `CCOP(=S)(OCC)Oc1nc(Cl)c(Cl)cc1Cl`, for which the AC50 was 9.92 µM (active). For `CNC(=O)CSP(=O)(OC)OC`, the AC50 is 18.9 µM (active).
